Screening data deposited in PubChem by National Center for Advancing Translational Sciences (NCATS).
Compounds with a hit are over-represented: about 6.8% of the library has one in this group of screens.
MCF10A rerep – A quantitative high throughput screen for small molecules that induce DNA re-replication in MCF 10a normal breast cells | MCF 10A DNA re-replication, Hoechst nuclear intensity, 48 h | Potency, µM (highest dose often 46.1 µM), usual class: activators | hit rate 2.9% among 350,000; further: nearly all actives have a fitted effect of over 50% in size
KB-V1 MDR tox – qHTS assay for MDR1-selective chemotherapeutics: Primary screen using the drug-selected MDR subline cells KB-V1 | KB-V1 MDR cells viability, CellTiter-Glo, 72 h | Potency, µM (series often up to 46.1 µM), usual class: cytotoxic | hit rate 3.4% among 400,000; further: nearly all actives have a fitted effect of over 60% in size
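qHTS viability screen in drug-selected KB-V1 MDR cells: 72 h compound treatment at 37 degrees C, ATP luminescence end point.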
PINK1 modulator – A Quantitative High throughput Screen to Identify Chemical Modulators of PINK1 Expression; AID 624263, 2012; Potency, µM (doses to about 76.6 µM), actives largely listed as activators; PINK1 immunofluorescence, high-content cytometry, 24 h; hit rate 0.2% among 410,000; active means well fitted activation curve with a large enough effect; inconclusive means small, poorly fitted or top-dose-only effect; cell line not stated here; further: nearly all actives have a fitted effect of over 65% in size
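PINK1 protein level read as immunofluorescence by microplate cytometer in a fixed, stained stable cell line after 24 h exposure to five compound concentrations, with CCCP as control.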
TSG101-PTAP inh – qHTS Assay for Iinhibitors of HIV-1 Budding by Blocking the Interaction of PTAP/TSG101; Fluorescence polarization, FITC-PTAP peptide / Tsg101 binding; Potency, µM (highest dose often 115 µM), actives largely listed as inhibitors; 340,000 tested, under 10 active; AID 493005, 2010; active means well fitted inhibition curve with a large enough effect in the main read-out, with a control signal flat, not every such curve was filed as active; inconclusive means small, poorly fitted or top-dose-only effect, or effect the other way, or a change in a side signal; inactive means no such curve, though single readings can be large or run the other way
Target sequence (Q99816 whole entry, looked up): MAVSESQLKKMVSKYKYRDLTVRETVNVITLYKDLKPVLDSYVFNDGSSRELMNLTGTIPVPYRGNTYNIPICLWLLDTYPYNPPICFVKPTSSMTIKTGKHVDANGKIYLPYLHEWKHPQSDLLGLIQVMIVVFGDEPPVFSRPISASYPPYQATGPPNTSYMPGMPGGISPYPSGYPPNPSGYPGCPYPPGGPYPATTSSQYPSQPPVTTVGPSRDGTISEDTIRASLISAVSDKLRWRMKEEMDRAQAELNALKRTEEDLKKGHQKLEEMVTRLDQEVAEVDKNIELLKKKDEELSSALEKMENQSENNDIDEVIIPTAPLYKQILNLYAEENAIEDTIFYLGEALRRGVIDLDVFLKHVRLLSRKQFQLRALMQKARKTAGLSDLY
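Fluorescence polarization binding of Tsg101 binding domain (10 uM final) to FITC-labeled PTAP peptide (50 nM final) in HEPES pH 7.5 buffer with NaCl, Tween 20, EDTA, TCEP. Compounds added before peptide; binding 20 min at RT.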
KB-3-1 tox – qHTS assay for MDR1-selective chemotherapeutics: Primary screen using the parental adenocarcinoma cell KB-3-1; KB-3-1 viability, CellTiter-Glo ATP luminescence, 72 h; Potency, µM (highest dose often 46.1 µM), most hits filed as cytotoxic; hit rate 1.4% among 400,000; further: nearly all actives have a fitted effect of over 60% in size
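Parental KB-3-1 adenocarcinoma cells in phenol-red-free DMEM with 10% FBS were pin-treated with compounds at several concentrations, incubated 72 h at 37 °C, and viability read by CellTiter-Glo luminescence; concentration-effect curves were fitted after normalization.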
SW480 rerep – A quantitative high throughput screen for small molecules that induce DNA re-replication in SW480 colon adenocarcinoma cells; SW480 DNA re-replication, Hoechst DNA content imaging, 48 h; Potency, µM (top dose mostly 46.1 µM), most hits filed as activators; hit rate 1.8% among 340,000; AID 624297, 2012; further: nearly all actives have a fitted effect of over 55% in size
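Cells (250 per well) received 23 nL compound or DMSO by pin tool and were kept 48 hr at 37 C, 5% CO2. Nuclei were then stained with Hoechst for 40 min and scanned for DNA content.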
A number is an active result; n = inactive; u = inconclusive; x = not tested or not shown. Unless noted, the call rests on the fitted dose curve; in most records, active means well fitted curve in the direction sought with a large enough effect; inconclusive means small, poorly fitted or top-dose-only effect, or another doubt; inactive means no such curve, though single readings can be large; an effect the other way counts as inactive or inconclusive.

SMILES	MCF10A rerep	KB-V1 MDR tox	PINK1 modulator	TSG101-PTAP inh	KB-3-1 tox	SW480 rerep
CC(NS(=O)(=O)c1ccc(F)cc1)C(=O)Nc1ccc2c(c1)OCCO2 (stereo not given)	n	n	n	n	n	20.6µM
CCOC(=O)C1=CN(Cc2cccc(F)c2)S(=O)(=O)NC1CCc1ccccc1 (stereo not given)	15µM	n	u	n	n	n
Cc1ccc(-c2nnc(Nc3ccccc3)c3ccccc23)cc1S(=O)(=O)N1CCN(C)CC1	x	n	n	x	n	x
Cc1cccc(CNC(=O)c2cnn(-c3ncc(C)c(-c4cccs4)n3)c2C2CC2)n1	x	x	n	x	x	x
Cc1noc(/C=C/c2cccs2)c1S(=O)(=O)N1CCC(C(=O)NCc2ccccc2Cl)CC1	x	x	n	x	x	x
CCOc1ccc(CN(C(=O)c2oc3ccccc3c2C)C2CCS(=O)(=O)C2)cc1 (stereo not given)	u	9.2µM	n	x	n	u
CCCCCn1c(NC(=O)c2ccco2)c(S(=O)(=O)c2ccc(C)cc2)c2nc3ccccc3nc21	n	18.4µM	n	n	n	n
COc1ccc(NC(=O)COc2cccc(-n3cnnn3)c2)cc1Cl	n	n	n	n	n	6.5µM
CCOC(=O)N1CCN(C(=O)CN(c2cccc(C)c2)S(=O)(=O)c2ccc(C)cc2)CC1	n	u	n	n	n	n
CC(=O)Nc1ccc(S(=O)(=O)N2c3ccc(F)cc3CCC2C)cc1 (stereo not given)	u	n	n	n	9.2µM	18µM
CCOC(=O)c1cc(C)n(CC2CCC(C(=O)Nc3ccc(C)cc3)CC2)c1C (stereo not given)	x	x	n	x	x	x
CC1CCC(O)C/C1=C\C=C1/CCCC2(C)C1CCC2C(C)/C=C/C(C)C(C)C (stereo not given)	21µM	x	x	x	x	u
Cc1[nH]c(C(=O)N/N=C/c2ccc(C(=O)O)cc2)c(C)c1C(=O)N/N=C/c1ccc(C(=O)O)cc1	n	n	n	n	n	n
COc1cccc(-c2cc3c(c(OC)c2)OCCN(S(=O)(=O)c2ccccc2OC(F)(F)F)C3)n1	x	x	n	x	x	x
CCOC(=O)c1ccccc1NC(=O)COC(=O)C(CC(C)C)NC(N)=O (stereo not given)	0.92µM	n	n	n	n	n
COc1ccccc1NC(=O)c1sc2nc(C)c(C(=O)Nc3ccc(C)cc3C)c(-c3ccc(C)o3)c2c1N	x	n	n	x	n	x
Cc1cc(Cl)ccc1Oc1ccc(C(N)=O)cc1[N+](=O)[O-]	u	n	n	n	n	n
COc1cc(OC)c(NC(=O)c2c(C)oc3ncnc(N4CCCCC4)c23)cc1Cl	x	n	n	x	n	x
N#C/C(=C\c1c(F)cccc1Cl)c1nn(-c2ccccc2)c(-n2cccc2)c1C#N	u	n	n	n	n	n
Cc1ccc(NC(=O)CSc2nnc(-c3ccccc3)n2C)cc1	x	n	n	x	u	x
O=C(CCSCc1cccc(Cl)c1)N1CCN(c2ccc(Cl)cc2)CC1	x	x	n	x	x	x
COc1cccc2c1C1COC3C4CC(C(=O)O)C(C(C2)N13)N4C (stereo not given)	2.59µM	16.4µM	n	n	u	u
N#CC(=Cc1ccncc1)c1ccccc1	n	13µM	n	n	u	n
CCc1cc2ccc(C)cc2nc1SCC(=O)N1CCN(C(=O)c2ccco2)CC1	u	5.2µM	n	n	n	u
COc1ccc(-c2cn3nc(N4CCC(C(=O)Nc5cccc(Cl)c5)CC4)sc3n2)cc1	x	n	n	x	n	x
SMILES	MCF10A rerep	KB-V1 MDR tox	PINK1 modulator	TSG101-PTAP inh	KB-3-1 tox	SW480 rerep
Cc1ccc(Cn2c(C)c(C(=O)NCC(C)C)sc2=O)cc1	x	13µM	n	x	n	x
COc1ccc(C(=O)Nc2ccncc2)cc1[N+](=O)[O-]	n	n	n	n	n	u
Oc1c(C(c2ccccn2)N2CCCCC2)cc(Cl)c2cccnc12 (stereo not given)	21µM	u	n	n	u	u
COc1ccc(C2=Nn3c(nnc3-c3ccccc3OC)SC2)cc1OC1CCOC1 (stereo not given)	1.3µM	3.26µM	n	n	0.651µM	1.03µM
COc1cc(Cl)c(CN2CCC(CCC(=O)NC3CC3)CC2)cc1OC	0.581µM	n	n	n	n	n
Cc1cc([N+](=O)[O-])ccc1NCc1cccc2ccccc12	n	13µM	x	n	n	n
O=C1[C@@H]2C(Cc3ccc(O)cc3)NC3(C(=O)Nc4ccc(F)cc43)[C@@H]2C(=O)N1c1ccccc1 (stereo not given in full)	n	n	n	n	n	n
COc1c(O)c(=O)n2c3ccccc3c3ccnc1c32	n	n	n	n	n	n
Cc1ccc(S(=O)(=O)NCCNC(=O)c2ccccc2)cc1	n	n	n	n	n	n
COCc1cc(C)nc2sc(C(=O)Nc3nccs3)c(N)c12	16.4µM	n	n	n	n	n
CCC(=O)NC(c1ccc(Cl)cc1Cl)c1ccc2cccnc2c1O (stereo not given)	u	n	n	n	u	0.52µM
COCCn1c(=O)c(-c2cccs2)nc2cnc(N3CCNCC3)nc21	x	x	n	x	x	x
COc1ccc(/C=N/Nc2ccc([N+](=O)[O-])cc2)cc1O	12µM	u	n	n	u	16µM
O=C1COc2ccc(C(=O)CCl)cc2N1	21µM	n	n	n	u	21µM
c1ccc(Nc2nc(NCC3CCCO3)c3ccccc3n2)cc1 (stereo not given)	u	21µM	n	n	16µM	u
C#CCNC(=O)C1=C[C@H](c2ccc(C#C)cc2)C[C@H](OCc2ccc(CO)cc2)O1	n	n	n	n	n	u
Cc1cnccc1CN(C)Cc1nc(Cc2ccccc2Cl)no1	n	9.2µM	n	n	20.6µM	n
O=C1CSC(c2cn(-c3ccccc3)nc2-c2ccccc2)N1Cc1ccco1 (stereo not given)	21µM	u	n	n	u	n
O=C(Nc1ccc(Cc2ccncc2)cc1)C1CCC(N2C(=O)C3C4C=CC(C4)C3C2=O)CC1 (stereo not given)	n	u	x	n	n	n
Cc1ccc2c(=O)c(C(=O)c3ccccc3)cn(CC(=O)NCc3ccccc3)c2n1	x	n	n	x	n	x
CC(C)=NNc1ncnc2nc[nH]c12	n	7.3µM	n	n	u	n
CC1(C(=O)NCC2CC2)Cc2c(-c3ccc4c(c3)OCO4)ccnc2O1 (stereo not given)	x	u	n	x	15µM	x
COc1cc2c(cc1NC(=O)COc1ccc(Br)c(C)c1)oc1ccccc12	x	n	n	x	n	x
Cn1c(N)c(C(C[N+](=O)[O-])c2ccccc2Cl)c(=O)n(C)c1=O (stereo not given)	u	n	n	n	n	u
